Source: PubChem BioAssay (Johns Hopkins Ion Channel Center)
KCNQ2 enhance = KCNQ2 (rat) channel potentiation; O88943; CHO-K1 KCNQ2, FluxOR thallium flux fluorescence; active compounds read high; B-score at 10 µM; actives 0.54% (n = 310,000);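 active = fluorescence ratio B-score at least 3 SD of library B-scores, with initial fluorescence B-score within 3 of them, cut at about 5.3 in these data; same plate scores as AID 2156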;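 also: B-score of peak minus minimum over baseline fluorescence ratio after K+ and Tl+ stimulus; positive B-score means potentiation of KCNQ2 with more thallium influx and brighter signal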
KCNQ2 block = blocks the rat KCNQ2 potassium channel. O88943. actives 1.1% (n = 310,000). CHO-K1 KCNQ2, FluxOR thallium flux, 20 min; active compounds read low. B-score at 10 µM;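 active = fluorescence ratio B-score at most minus 3 library SDs, with starting brightness B-score within 2 library SDs, cut at about -5.5 in these data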
KCNQ2 inh conf = confirmation of rat KCNQ2 potassium channel inhibitors. actives 57% (n = 1,000). AID 493025. KCNQ2-expressing cells, thallium flux, inhibition; active compounds read low. activity change, negative = inhibition, % at 10 µM. shares compounds with KCNQ2 block;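 also: 0% = vehicle wells and values are ratio percent relative to vehicle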
KCNQ1 spec = human KCNQ1 activity in KCNQ2 inhibitor specificity screen; shares compounds with KCNQ2 block; KCNQ1-expressing cells, FluxOR thallium flux fluorescence; active compounds read low; activity change, negative = inhibition, % at 10 µM; actives 15% (n = 1,000);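 active = activity change at least 3 SD of negative controls below their mean in both duplicate wells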;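 also: CHO cells stably transfected with KCNQ1 and depolarized by potassium stimulus; peak minus minimum fluorescence over baseline after thallium addition; 0% = vehicle negative control and -100% = blank without thallium stimulus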
Target sequence (P51787 whole entry, looked up): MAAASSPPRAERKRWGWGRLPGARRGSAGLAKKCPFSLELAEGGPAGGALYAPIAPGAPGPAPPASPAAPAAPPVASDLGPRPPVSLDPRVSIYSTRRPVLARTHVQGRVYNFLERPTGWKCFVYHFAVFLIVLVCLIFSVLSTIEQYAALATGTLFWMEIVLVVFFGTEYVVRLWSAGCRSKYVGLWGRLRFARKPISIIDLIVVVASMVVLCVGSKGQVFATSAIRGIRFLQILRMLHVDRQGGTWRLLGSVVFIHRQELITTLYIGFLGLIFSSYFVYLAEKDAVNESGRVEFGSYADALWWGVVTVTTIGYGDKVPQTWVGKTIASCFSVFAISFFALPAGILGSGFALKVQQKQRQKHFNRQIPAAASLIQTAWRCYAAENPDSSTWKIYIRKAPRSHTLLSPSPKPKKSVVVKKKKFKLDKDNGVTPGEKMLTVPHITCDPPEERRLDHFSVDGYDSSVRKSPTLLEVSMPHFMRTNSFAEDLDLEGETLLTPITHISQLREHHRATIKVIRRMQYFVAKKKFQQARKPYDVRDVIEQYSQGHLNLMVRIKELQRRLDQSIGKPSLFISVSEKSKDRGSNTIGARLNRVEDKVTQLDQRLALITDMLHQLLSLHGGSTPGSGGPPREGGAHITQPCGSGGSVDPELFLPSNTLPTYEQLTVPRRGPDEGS
CHO parental ctr = KCNQ2 inhibitor counter-screen hit in parental CHO cells | actives 14% (n = 1,000) | shares compounds with KCNQ2 block | thallium flux counter-screen; active compounds read low | activity change, % at 10 µM | AID 493029;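 also: 0% = vehicle negative controls with stimulus buffer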
KCNQ2 inh confirm = rat KCNQ2 inhibition confirmed by electrophysiology | shares compounds with KCNQ2 block | KCNQ2-expressing cells, automated patch clamp current | calls only at 10 µM | actives 49% (n = 550) | AID 588531
Starred values were filed as active, the others as inactive; i = inactive; x = no result shown; + = active, no number. The list is not random: actives were taken first. Their share in the collection is about 1.6%. Unless noted, no rule for the calls is given here.

SMILES	KCNQ2 enhance	KCNQ2 block	KCNQ2 inh conf	KCNQ1 spec	CHO parental ctr	others
O=C(CSc1nc2ccccc2s1)N1c2ccccc2Sc2ccc(C(F)(F)F)cc21	-6.5	-6.5*	x	x	x
CC(C)[C@H](NC(=O)N1CCn2c1nc1ccccc12)C(=O)NCc1ccccc1Cl	-8.07	-8.07*	-33.5%*	-31.5%*	-23.5%*	KCNQ2 inh confirm=+
O=C(Cc1ccccc1)NCc1ccc2c(c1)OCO2	2.6	i	x	x	x
O=C(COC(=O)CCSc1ccc(Cl)cc1)NCc1ccco1	-8.05	-8.05*	i	i	i
COc1ccc(-c2cc(C(=O)N3CCCC3)c3ccccc3n2)cc1	x	i	x	x	x
Cc1ccc(Cl)cc1NC(=O)c1cc(S(=O)(=O)N2CCOCC2)cn1C	x	i	x	x	x
COc1ccc(-c2cc(C(=O)N3CC(C)CC(C)C3)c3ccccc3n2)cc1 (centres undefined)	-8.7	-8.7*	-35.0%*	i	i	KCNQ2 inh confirm=+
O=C(COc1cccnc1[N+](=O)[O-])NCCc1ccc(F)cc1	0.55	i	x	x	x
O=C1c2ccccc2C(O)(c2ccccc2)N1CCc1ccccc1 (centres undefined)	-8.44	-8.44*	-24.0%*	i	i	KCNQ2 inh confirm=+
CCN(CC)S(=O)(=O)c1ccc(N2CCCC2)c(NC(=O)Cc2c(F)cccc2Cl)c1	x	i	x	x	x
COc1ccc(S(=O)(=O)Nc2c(C)n(C)n(-c3ccccc3)c2=O)cc1C(=O)O	x	i	x	x	x
COc1ccc(-c2cc(C(=O)Nc3ccc(C(N)=O)cc3)c3ccccc3n2)cc1OC	x	i	x	x	x
O=C(/C=C/c1ccco1)NC(=S)Nc1ccccc1N1CCOCC1	-7.25	-7.25*	i	i	i
O=C1C2ON(c3ccccc3)C(c3cccnc3)C2C(=O)N1Cc1ccccc1 (centres undefined)	x	i	x	x	x
CC(C)(CNC(=O)/C=C/c1ccc(F)cc1)CNC(=O)/C=C/c1ccc(F)cc1	x	i	x	x	x
COc1cccc(CNS(=O)(=O)c2c(C(=O)N3CCCCCC3)c(C)n(C)c2C)c1	x	i	x	x	x
CCN(CCCn1c(SCC#N)nc2ccccc2c1=O)c1ccccc1	-8.75	-8.75*	i	i	i
Cc1cccc(C)c1OCC(=O)Nc1ccccc1C(F)(F)F	-7.01	-7.01*	x	x	x
N=c1n(Cc2ccccc2)c2ccccc2n1Cc1ccccc1	0.8	i	x	x	x
C=CCn1c(SCC(N)=O)nc2sc3c(c2c1=O)CCC3	-9.26	-9.26*	i	i	i
CC1CCN(C(=O)C(Cc2ccccc2)n2cccc2)CC1 (centres undefined)	x	i	x	x	x
CN1CCN(S(=O)(=O)c2ccc(N3CCc4ccccc4C3)nc2)CC1	0.13	i	x	x	x
CCOC(=O)C(Cc1c[nH]c2ccccc12)NC(=O)c1ccccc1Br (centres undefined)	x	i	x	x	x
CC(=O)c1sc(NC(=O)CCCOc2ccc(Cl)cc2)nc1C	x	i	x	x	x
CC1CCCCN1C(=O)CSc1nc2cc3c(cc2c(=O)n1Cc1ccc2c(c1)OCO2)OCO3 (centres undefined)	x	i	x	x	x
SMILES	KCNQ2 enhance	KCNQ2 block	KCNQ2 inh conf	KCNQ1 spec	CHO parental ctr	others
C/C(=N/Nc1nc(C)cc(-c2ccccc2)n1)c1ccco1	1.71	i	x	x	x
O=C(Nc1nc2c(ccc3ccccc32)s1)c1cc([N+](=O)[O-])ccc1N1CCOCC1	-9.55	-9.55*	-25.0%*	i	i	KCNQ2 inh confirm=i
CSC(SC)=C(C#N)C(=O)c1ccccc1	-7.92	-7.92*	i	i	i
CCc1ccc(-c2nc(CN3CCCC(C(=O)O)C3)c(C)o2)cc1 (centres undefined)	x	i	x	x	x
O=C(NCc1cccc(F)c1)C1CCN(C(=O)c2sccc2-n2cccc2)CC1	0.59	i	x	x	x
Cn1cc(/C=N/n2cnc3sc4c(c3c2=O)CCCC4)c2ccccc21	-9.24	-9.24*	i	i	i
Fc1ccccc1N1CCN(C2CCCN(Cc3cccc(C(F)(F)F)c3)C2)CC1 (centres undefined)	x	i	x	x	x
COc1cccc2cc(/C(=N/O)c3ccccc3)oc12	0.03	i	x	x	x
CCCCCN(C(=O)CCC(=O)OC(C)C(=O)c1ccc(Cl)cc1)c1c(N)n(CCCC)c(=O)[nH]c1=O (centres undefined)	0.33	i	x	x	x
CC(CCc1ccccc1)NC(=O)C(Cc1ccccc1)NS(=O)(=O)c1cccs1 (centres undefined)	-5.74	-5.74*	x	x	x
COc1ccc(OCC(=O)Nc2cc(NC(=O)c3ccco3)ccc2OC)cc1	0.48	i	x	x	x
COc1cc2c(cc1NC(=O)c1ccc(C(C)(C)C)cc1)CCCC2	-7.22	-7.22*	i	i	i
CC(=O)c1ccc(N(C(=O)CNC(=O)c2cccs2)C(C(=O)NCC2CCCO2)c2ccccc2)cc1 (centres undefined)	0.47	i	x	x	x
O=C(CCCOc1ccc(Cl)cc1Cl)N1CCCc2ccccc21	-14.4	-14.4*	i	i	i
CSc1c(CC(=O)Nc2ccccc2)n(C)c2ccccc12	x	i	x	x	x
COc1ccc(NC(=O)C(NS(=O)(=O)c2cccs2)C(C)C)cc1Cl (centres undefined)	x	i	x	x	x
COc1cc(-c2cc(C(=O)Nc3ccccc3N3CCOCC3)c3ccccc3n2)cc(OC)c1OC	-7.79	-7.79*	-31.0%*	i	i	KCNQ2 inh confirm=+
COc1ccc(-c2oc3ccccc3c2C(=O)Oc2ccccc2)cc1	x	i	x	x	x
Clc1cccc(Cl)c1CSc1cc2c(nn1)-c1ccccc1CC2	-8.52	-8.52*	i	i	i
Cc1ccc(C(=O)NCc2ccco2)c(C)c1	x	i	x	x	x
CC1(C)CCCN(C(=O)N2c3ccccc3Sc3ccccc32)C1	-8.59	-8.59*	i	i	i
O=C(CCNS(=O)(=O)c1ccccc1F)N1CCN(S(=O)(=O)c2cccc(F)c2)CC1	x	i	x	x	x
Clc1ccccc1CSc1cc2c(nn1)-c1ccccc1CC2	-8.09	-8.09*	-19.0%*	i	i	KCNQ2 inh confirm=i
O=C1CC(c2ccc(Cl)cc2)CC(O)=C1C=NCCO (centres undefined)	0.04	i	x	x	x
COc1ccc(N2CCN(S(=O)(=O)CCNC(=O)/C=C/c3ccc4c(c3)OCO4)CC2)cc1	x	i	x	x	x
SMILES	KCNQ2 enhance	KCNQ2 block	KCNQ2 inh conf	KCNQ1 spec	CHO parental ctr	others
COc1ccc(C[C@H]2CN3C(=NC[C@@H]3Cc3ccc(O)cc3)N2CCNC(=O)c2ccc(C)c(Br)c2)cc1	x	i	x	x	x
CCOC(=O)c1c(S(=O)(=O)N2CCCC(C(=O)Nc3ccc(C)cn3)C2)c(C)n(C)c1C (centres undefined)	x	i	x	x	x
N#Cc1cccc(NC(=O)CN2CCN(Cc3ccccc3)CC2)c1	x	i	x	x	x
O=C(/C=C/c1cccc(OCc2ccccc2)c1)c1cccnc1	-6.76	-6.76*	-29.0%*	i	i	KCNQ2 inh confirm=i
Cc1ccccc1CCN1CCCC(CN(C)C(=O)c2ccc3ncccc3c2)C1 (centres undefined)	x	i	x	x	x
O=C(c1ccc(Br)c(S(=O)(=O)N2CCCCC2)c1)N1CCCCC1	1.1	i	x	x	x
COC(=O)CN1C(=O)Nc2ccc(Cl)cc2C1c1ccccc1 (centres undefined)	1.82	i	x	x	x
c1ccc(Cn2nnnc2C(c2ccccc2)N2CCN(c3nc4ccccc4s3)CC2)cc1 (centres undefined)	-7.94	-7.94*	-37.0%*	i	i	KCNQ2 inh confirm=i
COC(=O)c1cn(NC(=O)Cn2nc([N+](=O)[O-])c(Br)c2C)c(=O)c2ccccc12	2.12	i	x	x	x
Cc1ccn2c(CNCC3COCCO3)c(C(=O)N3CCCCCC3)nc2c1 (centres undefined)	x	i	x	x	x
Fc1ccccc1NC(=S)NCCc1cccc(Cl)c1	x	i	x	x	x
